From PubChem BioAssay (NCI) come the findings set out here.

The panel holds about 79,000 compounds, 15% with a hit somewhere; the sample as a whole holds those more often. A number with no mark means an inactive call. Activity calls are given as the source filed them. Cut-off read from the data, not from the text of the source: active = growth inhibition above about 70%; inactive = the rest.

Assay [1] in a line: NCI Yeast Anticancer Drug Screen. Data for the rad50 strain (AID 155).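 Note: 0% = growth of vehicle-only cultures of the same strain.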 The note with it: S. cerevisiae rad50 strain growth inhibition, stronger effect = higher value. The procedure, abridged: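 Relative growth inhibition (compound vs vehicle) was measured in yeast with a defined repair-gene alteration.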
A short description of assay [2]: NCI Yeast Anticancer Drug Screen. Data for the mec2-1 strain (AID 157). The note with it: S. cerevisiae mec2-1 strain, stronger effect = higher value. In outline:
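mec2-1 yeast strain, carrying an alteration in DNA damage repair or cell cycle control, was exposed to compounds; growth inhibition was measured relative to vehicle-treated controls.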

A short description of assay [3]: NCI Yeast Anticancer Drug Screen. Data for the sgs1 mgt1 strain (AID 161).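 Note: 0% = growth of cultures given vehicle only.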 The note with it: S. cerevisiae sgs1 mgt1 strain, stronger effect = higher value. In outline:
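This yeast growth screen uses a strain with defined DNA-repair lesions; compound-treated growth is compared with vehicle-treated growth.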

The nature of assay [4]: NCI Yeast Anticancer Drug Screen. Data for the cln2 rad14 strain (AID 165).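 Note: 0% = growth equal to vehicle treated cultures.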 The note with it: S. cerevisiae cln2 rad14 strain, stronger effect = higher value. In outline:
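Yeast carrying cln2 and rad14 alterations (cell cycle control and DNA damage repair) were exposed to compounds. Growth inhibition was measured against vehicle-treated controls.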

The nature of assay [5]: NCI Yeast Anticancer Drug Screen. Data for the bub3 strain (AID 167). The note with it: S. cerevisiae bub3 mutant strain, stronger effect = higher value. In outline:
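Screening used yeast with an engineered genetic alteration affecting cell cycle control. Compound-exposed cultures were compared with vehicle cultures, and reduced growth was taken as inhibition.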

Assay [6] is described as follows: NCI Yeast Anticancer Drug Screen. Data for the mlh1 rad18 strain (AID 175). Conditions: S. cerevisiae mlh1 rad18 strain growth inhibition, stronger effect = higher value. In outline:
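Growth inhibition of the yeast strain was measured after compound exposure and expressed relative to vehicle-treated controls. The strain carries defined defects in DNA damage repair.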

[7] abbreviates: at 5.0 µM (retest, dose inferred, filed as 0.5).
The mark [8] stands for this setting: at 50.0 µM (retest, dose inferred, filed as 5.0).

On to `Cc1ccc(C)c(C2CCCCC2O)c1` (stereo not given), for which the growth inhibition was -1% in assay [1] (setting [7]); -80% in assay [1] (setting [8]); 4.5% in assay [1] (at 50.0 µM); -8% in assay [2] (setting [7]); -25% in assay [2] (setting [8]); -11.7% in assay [2] (at 50.0 µM). In addition, the growth inhibition in assay [3] (setting [7]) was -1%; in assay [3] (setting [8]), -23%; in assay [3] (at 50.0 µM), -9.1%; in assay [4] (setting [7]), 9%; in assay [4] (setting [8]), -5%; in assay [4] (at 50.0 µM) it was 71.5% (active). Moreover, the growth inhibition in assay [5] (setting [7]) is -13%; in assay [5] (setting [8]) it was -87%; in assay [5] (at 50.0 µM), 51.1%; in assay [6] (setting [7]) it was 0%; in assay [6] (setting [8]), -40%; in assay [6] (at 50.0 µM), -16.1%.

In the case of `O=C1/C(=C/c2ccc(F)cc2)CNC/C1=C\c1ccc(F)cc1`, the growth inhibition in assay [1] (setting [7]) is 12%; in assay [1] (setting [8]), 44%; in assay [1] (at 50.0 µM), 79.2% (active); in assay [2] (setting [7]) it was 5%; in assay [2] (setting [8]) it was 36%; in assay [2] (at 50.0 µM), 84.8% (active). Moreover, the growth inhibition in assay [3] (setting [7]) was -2%; in assay [3] (setting [8]) it was 31%; in assay [3] (at 50.0 µM), 79.2% (active); in assay [4] (setting [7]) it was 35%; in assay [4] (setting [8]), 43%; in assay [4] (at 50.0 µM), 70.6% (active). The growth inhibition was -11% in assay [5] (setting [7]); 37% in assay [5] (setting [8]); 79.8% (active) in assay [5] (at 50.0 µM); 16% in assay [6] (setting [7]); 53% in assay [6] (setting [8]); 85.5% (active) in assay [6] (at 50.0 µM).

With `CCCCCCCCCCCC[N+](C)(CCS(=O)(=O)[O-])Cc1ccccc1` (stereo not given), the growth inhibition in assay [1] (setting [7]) is -1%; in assay [1] (setting [8]) it was 51%; in assay [1] (at 50.0 µM), 98.2% (active); in assay [2] (setting [7]), 6%; in assay [2] (setting [8]), 74% (active); in assay [2] (at 50.0 µM), 99.2% (active). For the same molecule, the growth inhibition in assay [3] (setting [7]) was 1%; in assay [3] (setting [8]), 36%; in assay [3] (at 50.0 µM), 41.9%; in assay [4] (setting [7]), 2%; in assay [4] (setting [8]) it was 66%; in assay [4] (at 50.0 µM), 77.5% (active). In addition, the growth inhibition is -2% in assay [5] (setting [7]); 61% in assay [5] (setting [8]); 72.1% (active) in assay [5] (at 50.0 µM); -2% in assay [6] (setting [7]); 97% (active) in assay [6] (setting [8]); 99.2% (active) in assay [6] (at 50.0 µM).

Take `CN(NC(=O)c1cccs1)C1=NCCCN1`: the growth inhibition in assay [1] (setting [7]) was 43%; in assay [1] (setting [8]) it was 83% (active); in assay [1] (at 50.0 µM) it was -18.2%; in assay [2] (setting [7]), 8%; in assay [2] (setting [8]), 21%; in assay [2] (at 50.0 µM), -4.9%. For the same molecule, the growth inhibition is 65% in assay [3] (setting [7]); 76% (active) in assay [3] (setting [8]); -16.9% in assay [3] (at 50.0 µM); 6% in assay [4] (setting [7]); 33% in assay [4] (setting [8]); 10.3% in assay [4] (at 50.0 µM). The growth inhibition in assay [5] (setting [7]) is 18%; in assay [5] (setting [8]) it was 22%; in assay [5] (at 50.0 µM) it was 4.8%; in assay [6] (setting [7]) it was 23%; in assay [6] (setting [8]) it was 55%; in assay [6] (at 50.0 µM) it was -20.7%.

Regarding `CCN(C(C)=O)c1cnc(/C=N/NC(N)=S)c2ccccc12`, the growth inhibition in assay [1] (setting [7]) was 13%; in assay [1] (setting [8]) it was 47%; in assay [1] (at 50.0 µM), 66.6%; in assay [2] (setting [7]) it was 11%; in assay [2] (setting [8]), 47%; in assay [2] (at 50.0 µM), 76.9% (active). Besides, the growth inhibition in assay [3] (setting [7]) was 18%; in assay [3] (setting [8]), 71% (active); in assay [3] (at 50.0 µM), 28.9%; in assay [4] (setting [7]), -13%; in assay [4] (setting [8]), 57%; in assay [4] (at 50.0 µM), 61.3%. Besides, the growth inhibition in assay [5] (setting [7]) is 21%; in assay [5] (setting [8]), 71% (active); in assay [5] (at 50.0 µM), 60.4%; in assay [6] (setting [7]) it was 11%; in assay [6] (setting [8]) it was 57%; in assay [6] (at 50.0 µM), 31.5%.

Consider `N#Cc1ccc(C2Oc3ccc(Cl)cc3C=C2[N+](=O)[O-])cc1` (stereo not given), for which the growth inhibition in assay [1] (setting [7]) was 98% (active); in assay [1] (setting [8]), 99% (active); in assay [1] (at 50.0 µM), 84.7% (active); in assay [2] (setting [7]), 100% (active); in assay [2] (setting [8]), 99% (active); in assay [2] (at 50.0 µM) it was 75.7% (active). Further, the growth inhibition is 100% (active) in assay [3] (setting [7]); 99% (active) in assay [3] (setting [8]); 91.2% (active) in assay [3] (at 50.0 µM); 98% (active) in assay [4] (setting [7]); 98% (active) in assay [4] (setting [8]); 88.7% (active) in assay [4] (at 50.0 µM). Further, the growth inhibition in assay [5] (setting [7]) was 98% (active); in assay [5] (setting [8]) it was 98% (active); in assay [5] (at 50.0 µM), 75.6% (active); in assay [6] (setting [7]) it was 99% (active); in assay [6] (setting [8]), 99% (active); in assay [6] (at 50.0 µM) it was 83.3% (active).

As to `CCC1(CC)COC(C)(C(=O)O)OC1`, the growth inhibition is -155% in assay [1] (setting [7]); -176% in assay [1] (setting [8]); 56.9% in assay [1] (at 50.0 µM); -50% in assay [2] (setting [7]); -62% in assay [2] (setting [8]); 11.1% in assay [2] (at 50.0 µM). Moreover, the growth inhibition in assay [3] (setting [7]) is -68%; in assay [3] (setting [8]), -69%; in assay [3] (at 50.0 µM) it was -2.95%; in assay [4] (setting [7]), -51%; in assay [4] (setting [8]), -77%; in assay [4] (at 50.0 µM) it was -41.4%. For the same molecule, the growth inhibition in assay [5] (setting [7]) is -65%; in assay [5] (setting [8]) it was -71%; in assay [5] (at 50.0 µM), 6.2%; in assay [6] (setting [7]), -127%; in assay [6] (setting [8]), -168%; in assay [6] (at 50.0 µM), -6.2%.

In the case of `O=C(C(=O)c1ccc(Cc2ccc(C(=O)C(=O)c3ccccc3)cc2)cc1)c1ccccc1`, the growth inhibition in assay [1] (setting [7]) is -1%; in assay [1] (setting [8]), -20%; in assay [1] (at 50.0 µM), 6.45%; in assay [2] (setting [7]), 0%; in assay [2] (setting [8]), -4%; in assay [2] (at 50.0 µM), 6.4%. Also, the growth inhibition in assay [3] (setting [7]) was 1%; in assay [3] (setting [8]) it was 1%; in assay [3] (at 50.0 µM), -15.6%; in assay [4] (setting [7]), 3%; in assay [4] (setting [8]), -17%; in assay [4] (at 50.0 µM), 27.4%. Also, the growth inhibition is 2% in assay [5] (setting [7]); -22% in assay [5] (setting [8]); 0.8% in assay [5] (at 50.0 µM); 2% in assay [6] (setting [7]); -17% in assay [6] (setting [8]); 12.2% in assay [6] (at 50.0 µM).

With `O=C(Nc1ccc([N+](=O)[O-])cc1[N+](=O)[O-])C(=O)C(C(=O)c1ccc(Cl)c(Cl)c1)C1OC(=O)c2ccccc21` (stereo not given), the growth inhibition is 27% in assay [1] (setting [7]); 27% in assay [1] (setting [8]); 67% in assay [1] (at 50.0 µM); 25% in assay [2] (setting [7]); 25% in assay [2] (setting [8]); 40.9% in assay [2] (at 50.0 µM). Besides, the growth inhibition is 22% in assay [3] (setting [7]); 22% in assay [3] (setting [8]); 61.8% in assay [3] (at 50.0 µM); 30% in assay [4] (setting [7]); 30% in assay [4] (setting [8]); 72.3% (active) in assay [4] (at 50.0 µM). For the same molecule, the growth inhibition was 31% in assay [5] (setting [7]); 31% in assay [5] (setting [8]); 53.5% in assay [5] (at 50.0 µM); 16% in assay [6] (setting [7]); 16% in assay [6] (setting [8]); 39.6% in assay [6] (at 50.0 µM).

`O=NNc1ccc2cc3ccc(NN=O)cc3nc2c1`: the growth inhibition in assay [1] (setting [7]) is 16%; in assay [1] (setting [8]) it was 25%; in assay [1] (at 50.0 µM), 43.2%; in assay [2] (setting [7]) it was 6%; in assay [2] (setting [8]), 26%; in assay [2] (at 50.0 µM) it was -11.1%. Also, the growth inhibition in assay [3] (setting [7]) is 7%; in assay [3] (setting [8]), 24%; in assay [3] (at 50.0 µM) it was 52.5%; in assay [4] (setting [7]), 11%; in assay [4] (setting [8]) it was 24%; in assay [4] (at 50.0 µM), 27.7%. The growth inhibition was 9% in assay [5] (setting [7]); 14% in assay [5] (setting [8]); 34.6% in assay [5] (at 50.0 µM); 15% in assay [6] (setting [7]); 31% in assay [6] (setting [8]); 52.7% in assay [6] (at 50.0 µM).
